Source: PubChem BioAssay
HepG2 tox: counter-screen for TGF-b inhibitors: cytotoxicity in HepG2 cells; HepG2 CAGA-GFP viability, ATP luminescence, 18 h; 410,000 compounds, 0.76% hits; Potency, µM (top dose mostly 46.1 µM), for the others: at the top dose activity change, negative = cytotoxicity, usual class: cytotoxic; AID 588856; further: potency means the concentration at half of the fitted maximal effect
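CellTiter-Glo luminescence gave cytotoxicity after 18 hours at 37 degrees C. The cells were HepG2 CAGA-GFP in 1% FBS DMEM, stimulated with 500 pg/mL TGF-beta after compound addition. %Activity was normalised to no-cell wells (complete cell-killing) and DMSO (no toxicity), and curves were fitted and classified.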
TGFb inhibitor: inhibitors of TGF-b signaling; HepG2 CAGA-GFP TGF-b/SMAD3 reporter, GFP fluorescence, 18 h; TGF-beta stimulated, 500 pg/mL final; Potency, µM (titrated, usually from 46.1 µM), inactives show at the highest dose activity, negative = inhibition, actives largely listed as inhibitors; 410,000 compounds, 1.2% hits; AID 588855; further: potency means the concentration at half of the fitted maximal effect; on the % scale 0 is the no-effect control and ±100 the full control effect; nearly all actives have a fitted effect of over 65% in size
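HEPG2 CAGA-GFP cells (1000/well, DMEM with 1% FBS) were pre-incubated 2 h at 37 degrees C, given compound by pin tool, then stimulated with TGF-beta at 500 pg/mL final for 18 h before per-cell GFP fluorescence imaging.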
TDP1 block: inhibitors of human tyrosyl-DNA phosphodiesterase TDP1. recombinant TDP1, AlphaScreen DNA substrate cleavage. Potency, µM (highest dose often 130 µM), inactives show at the highest dose activity change, negative = inhibition, usual class: inhibitors. 350,000 compounds, 0.28% hits; further: potency means the concentration at half of the fitted maximal effect; on the % scale 0 is the no-effect control and ±100 the full control effect; nearly all actives have a fitted effect of over 40% in size
Target sequence (Q9NUW8 whole entry, looked up): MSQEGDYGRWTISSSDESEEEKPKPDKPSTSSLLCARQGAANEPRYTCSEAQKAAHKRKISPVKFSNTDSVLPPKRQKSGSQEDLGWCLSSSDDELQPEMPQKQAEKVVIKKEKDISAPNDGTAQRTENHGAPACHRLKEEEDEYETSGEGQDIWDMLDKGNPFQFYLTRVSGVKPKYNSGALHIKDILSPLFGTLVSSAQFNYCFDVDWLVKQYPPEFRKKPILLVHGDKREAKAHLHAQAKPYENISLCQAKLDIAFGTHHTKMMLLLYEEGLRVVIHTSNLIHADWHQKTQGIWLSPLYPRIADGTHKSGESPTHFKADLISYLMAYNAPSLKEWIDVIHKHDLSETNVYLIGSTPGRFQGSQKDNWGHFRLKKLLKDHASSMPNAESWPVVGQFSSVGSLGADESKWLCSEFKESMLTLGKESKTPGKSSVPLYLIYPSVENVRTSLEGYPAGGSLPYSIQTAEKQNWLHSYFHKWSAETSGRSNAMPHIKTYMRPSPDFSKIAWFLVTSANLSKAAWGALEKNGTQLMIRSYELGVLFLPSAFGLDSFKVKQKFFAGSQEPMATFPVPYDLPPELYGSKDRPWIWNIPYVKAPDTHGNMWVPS
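AlphaScreen read-out: signal falls as enzyme removes the 3' tyrosine-FITC from a 5'-biotinylated DNA oligo (15 nM, 5 min, RT). Enzyme was E. coli-made recombinant Tdp1 at 1 nM, exposed to compound for 15 min beforehand; beads 10 ug/ml, 10 min.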
IL1B secr inh: inhibitors of inflammasome signaling (IL-1 beta secretion); activity change, % at 57.5 µM; AID 743279; 360,000 compounds, 4.7% hits; THP-1 LPS/ATP IL-1B secretion, AlphaLISA, 16 h; hits give low values; in the data active means activity change below about -50%; inconclusive means mostly about -30% to -49%; further: on the % scale 0 is the no-effect control and ±100 the full control effect
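THP-1 cells pretreated 1 hr with compounds (up to 57.5 uM final), then stimulated with LPS (250 ng/mL final) plus ATP (1.25 mM final); secreted IL-1B measured by AlphaLISA after 16 hr, decreased signal indicating inhibition.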
DT40 TDP1 CPT: growth inhibition of DT40 Tdp1-/-;hTDP1 cells with camptothecin (screen for TDP1 inhibitors); chicken DT40 Tdp1-/-;hTDP1 cells + 20 nM CPT, ATP luminescence, 48 h; Potency, µM (doses to about 46.2 µM), inactives show at the top dose activity change, negative = growth inhibition, hits mostly inhibitors; 420,000 compounds, 12% hits; AID 686979; further: potency means the concentration at half of the fitted maximal effect; on the % scale 0 is the no-effect control and ±100 the full control effect; nearly all actives have a fitted effect of over 55% in size
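Chicken DT40 Tdp1-/- cells complemented with human TDP1, 400 cells/well, exposed to compounds plus 20 nM camptothecin for at least 48 h at 37 C; viability read as ATP content by CellTiter-Glo luminescence.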
TDP1 cell noCPT: qHTS for Inhibitors of human tyrosyl-DNA phosphodiesterase 1 (TDP1): qHTS in cells in absence of CPT | 420,000 compounds, 15% hits | DT40 Tdp1-/- hTDP1 cells, no CPT, ATP luminescence, 48 h | Potency, µM (top dose mostly 46.2 µM), inactives show top-dose activity change, negative = growth inhibition, hits mostly inhibitors; further: potency means the concentration at half of the fitted maximal effect; on the % scale 0 is the no-effect control and ±100 the full control effect; nearly all actives have a fitted effect of over 55% in size
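Growth of hTDP1-complemented DT40 Tdp1-knockout cells is measured by ATP luminescence after at least 48 hr compound exposure at 37 °C, with DMSO substituting for the 20 nM CPT used in the parallel screen.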
An asterisk follows results filed as active; i = inactive; ? = inconclusive; · = no result given; [ ] = another dose, or the depositor's remark. The list is not random: actives were taken first. Their share in the collection is about 18%. Unless noted, the call rests on the fitted dose curve; in most records, active means well fitted curve in the direction sought with a large enough effect; inconclusive means small, poorly fitted or top-dose-only effect, or another doubt; inactive means no such curve, though single readings can be large; an effect the other way counts as inactive or inconclusive.

SMILES	HepG2 tox	TGFb inhibitor	TDP1 block	IL1B secr inh	DT40 TDP1 CPT	TDP1 cell noCPT
O=C(NCc1ccco1)c1cc([N+](=O)[O-])ccc1N1CCCCC1	0%	5%	-5%	-17	16µM*	?
CCc1ccccc1NC(=O)C1CCN(C(=O)N2CCOc3ccccc32)CC1	-11%	-6%	·	9	?	21µM*
COCCNC(=O)c1cc2c(-c3ccccc3F)nn(C)c2s1	-19%	11%	4%	-54*	-25%	-23%
O=C1OCC(c2ccccc2)=C1c1ccccc1	0%	6%	0%	20	-1%	-10%
O=C(Cn1ccc2cc(S(=O)(=O)N3CCCCCC3)ccc21)NCCc1ccc(Cl)cc1	-20%	-29%	8%	·	16µM*	18µM*
COc1ccccc1-c1nnc(SCC(=O)NCc2c(C)c(Cl)cc(C(C)C)c2O)o1	-101%	18µM*	11%	-12	29µM*	?
Cn1c(SCC(=O)NC(=O)NCc2ccco2)nnc1-c1ccccc1	-6%	-8%	40µM*	0	-2%	3%
Cn1cc(S(=O)(=O)c2ccccc2)c(=O)c2cc(F)c(N3CCN(c4ccccc4)CC3)cc21	2%	13%	2%	·	?	?
CC(=O)N/N=C/c1cc(C(C)(C)C)cc(/C=N/NC(C)=O)c1O	-7%	-5%	4%	49	-29%	26µM*
Cc1cccc(CNC(=O)CCCN2C(=O)COc3ccc(C)cc32)c1	-43%	·	5%	·	15µM*	?
Cn1cnc([N+](=O)[O-])c1Oc1ccccc1	2%	-5%	2%	?	18µM*	?
CC(/C=C/c1ccccc1)=N\Nc1nc2c(c(=O)[nH]c(=O)n2C)n1CCO	-3%	2%	6%	0	-11%	-16%
O=C(O)CC(C(=O)O)c1ccc(OCCCCOc2ccc(C(CC(=O)O)C(=O)O)cc2)cc1 (configuration not stated)	14%	6%	28µM*	31	2%	30%
COc1ccccc1C(=O)Nc1ccccc1OCc1cc(=O)n2ccccc2n1	-1%	1%	3%	·	?	?
CCc1cnc2c(c1SCC(=O)Nc1ccc(OC)c(OC)c1)c(=O)n(C)c(=O)n2C	-16%	2%	-5%	·	?	?
O=C1CCC=C1C(O)c1ccc(Cl)cc1 (configuration not stated)	·	·	8%	·	·	·
CCOc1ccc(NC(=O)N(Cc2c[nH]c3ccccc23)C2CCCCC2)cc1	-2%	2%	2%	·	8.2µM*	18µM*
CCOC(=O)/C=c1\s/c(=C\c2ccc3c(c2)OCCO3)c(=O)n1CC(=O)NCC1CCCO1 (configuration not stated)	-8%	-9%	10%	2	-25%	-15%
COc1ccc(C2c3ccc4ccccc4c3Oc3ncn(CCN4CCOCC4)c(=N)c32)cc1 (configuration not stated)	-103%	-4%	7%	-79*	23µM*	?
O=C(CCc1ccccc1)OCC(=O)c1cccc([N+](=O)[O-])c1	25%	10%	3%	9	-5%	-15%
Cc1ccc(OCC(O)CN2CCc3ccccc3C2)c(C)c1 (configuration not stated)	-30%	-5%	2%	-1	26µM*	?
Cc1ccc(-c2nc(S(=O)(=O)c3ccc(C)cc3)c(N3CCOCC3)o2)cc1	-1%	-17%	·	5	-1%	-24%
CCOc1ccccc1NC(=O)CSc1nc2ccccc2nc1N1CCCC1	-45%	-19%	·	33	?	?
CC(C)(C)c1ccc(OCCCNC2CCCC2)cc1	-72%	?	-6%	-67*	?	29µM*
Cc1ccccc1NS(=O)(=O)c1ccc(C(=O)N2CCCCCCC2)cc1	5%	?	·	-13	?	?
SMILES	HepG2 tox	TGFb inhibitor	TDP1 block	IL1B secr inh	DT40 TDP1 CPT	TDP1 cell noCPT
Cc1c(C)n(C)c2ccc(C(=O)NCCc3ccco3)cc12	-8%	2%	10%	?	?	16µM*
CCOC(=O)Cc1cc(=O)n2[nH]c(C)c(-c3ccc(Cl)cc3)c2n1	-37%	-17%	12%	51	16µM*	11µM*
Cc1ccc2c(c1)sc1nc(=O)n(-c3cccc(Cl)c3)c(=O)n12	0%	15%	0%	0	?	?
S=C(NCc1ccccn1)Nc1ccc(Cl)cc1Cl	7%	12%	3%	-14	-5%	-4%
COC(=O)c1ccc2c(=O)[nH]c(COC(=O)c3[nH]c(C)c(C(C)=O)c3C)nc2c1	1%	14%	-3%	32	?	16µM*
Nc1cc(C(=O)N/N=C/c2cccc([N+](=O)[O-])c2)n[nH]c1=O	-2%	-4%	·	30	-11%	-3%
COc1ccc(/C=N/N(C(C)=O)c2nc(-c3ccc(C)cc3)cs2)cc1	12%	-4%	-2%	?	-27%	13µM*
CCOc1ccc(CCNC(=O)CCc2c(C)nc3c(-c4ccccc4)c(C)nn3c2C)cc1OCC	3%	-3%	-2%	·	?	?
N#Cc1c(NC(=O)/C=C/c2ccco2)sc2c1CCCC2	-1%	-44%	-4%	2	0.23µM*	0.41µM*
CCC(CC)COC(=O)C1=C(C)NC(=O)NC1c1ccc2c(c1)OCO2 (configuration not stated)	-32%	-11%	2%	-79*	-12%	?
COc1ccccc1N1CCN(C(=O)c2cc(S(=O)(=O)N3CCC(C)CC3)cn2C)CC1	-32%	?	8%	·	21µM*	?
COc1cc2cc(CCOC(=O)c3ccco3)oc(=O)c2cc1OC	1%	-2%	2%	17	2%	-15%
